The supplement of paper PMC6135742
Where a name gives a salt, the structure may show the parent alone. ± gives the standard deviation of the averaged measurements. In all, about 2,600 compounds were measured (“MBP+ mature oligodendrocyte number relative to DMSO vehicle control”: median about -0.34, highest 2% from about 13 on). This is one part of a sample in which the highest values are shown more often than they occur.

test system: jimpy (Plp1 jimpy) mouse iPSC-derived oligodendrocyte progenitor cells; experiment: MBP+ mature oligodendrocyte number relative to DMSO vehicle control (SDs above negative control mean); higher = more surviving jimpy oligodendrocytes (rescue); details: 10 µM; 3 days
Description: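 Primary phenotypic screen of >3,000 bioactive compounds (Selleck L1700 and Sigma LO1280 libraries) at a single dose of 10 µM. Compounds were added to jimpy (Plp1 mutant) mouse iPSC-derived OPCs at the start of thyroid hormone-induced oligodendrocyte differentiation, one well per compound in 384-well plates. After 3 days cells were stained for MBP, Sox10 and DAPI and imaged with an Operetta system. MBP+ oligodendrocyte number and total cell number were expressed as the number of SDs above the mean of the DMSO negative control on the same plate (n=16 control wells per plate). Hits were defined as >=4 SD for oligodendrocytes and >=2 SD for total cells.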

| Structure (SMILES) | MBP+ mature oligodendrocyte number |
| --- | --- |
| CC[C@H](NC(=O)[C@H](C)NC)C(=O)N1C[C@@H](O)C[C@H]1Cc1c(-c2[nH]c3cc(F)ccc3c2C[C@@H]2C[C@H](O)CN2C(=O)[C@H](CC)NC(=O)[C@H](C)NC)[nH]c2cc(F)ccc12 [Birinapant] | -5.76 |
| NCCCCCNCC12CC3CC(CC(C3)C1)C2 [IEM 1754 dihydrobroMide] | -4.82 |
| O=C1NCC2(CCN(CCc3ccccc3)CC2)O1 [Fenspiride HCl] | 21.6 |
| O=C1NCC2(CCN(CCc3ccccc3)CC2)O1 [Fenspiride hydrochloride] | 10.5 |
| O=C1NCN(c2ccccc2)C12CCN(CCCC(c1ccc(F)cc1)c1ccc(F)cc1)CC2 [Fluspirilene] | -4.41 |
| O=C(O)P(=O)(O)O [Foscarnet Sodium] | -1.56 |
| CC(=O)OC[C@H]1O[C@@H]([S-])[C@H](OC(C)=O)[C@@H](OC(C)=O)[C@@H]1OC(C)=O.CCP(CC)CC.[Au+] [Auranofin] | < -3.85 |
| CCCC1O[C@@H]2C[C@H]3[C@@H]4CCC5=CC(=O)C=C[C@]5(C)[C@H]4[C@@H](O)C[C@]3(C)[C@]2(C(=O)CO)O1 (stereo partly drawn) [Budesonide] | 13.4 ± 10 |
| C[C@]12C=CC(=O)C=C1CC[C@@H]1[C@@H]2[C@@H](O)C[C@@]2(C)[C@H]1CC[C@]2(O)C(=O)CO [Prednisolone] | 7.54 |
| CC1(C)O[C@@H]2C[C@H]3[C@@H]4CCC5=CC(=O)C=C[C@]5(C)[C@H]4[C@@H](O)C[C@]3(C)[C@]2(C(=O)CO)O1 [Desonide] | 9.44 |
| Nc1ccccc1NC(=O)c1ccc(CNc2nccc(-c3cccnc3)n2)cc1 [Mocetinostat (MGCD0103)] | < -6.7 |
| CC(O)C(O)[C@H]1CNc2nc(N)[nH]c(=O)c2N1 (stereo partly drawn) [(6R)-5,6,7,8-Tetrahydro-L-biopterin hydrochloride] | -1.5 |
| CCCn1c(=O)c2c(ncn2C)n(CCC)c1=O [1,3-Dipropyl-7-methylxanthine] | 0.502 |
| CO/N=C(\C(=O)N[C@@H]1C(=O)N2C(C(=O)O)=C(Cn3ccc(=N)n3CCO)CS[C@H]12)c1csc(N)n1 [Cefoselis Sulfate] | 0.982 |
| C[C@H](NC(=O)C(=O)Nc1ccccc1C(C)(C)C)C(=O)N[C@@H](CC(=O)O)C(=O)COc1c(F)c(F)cc(F)c1F [Emricasan] | 10.3 |
| CC(C)C[C@H](NC(=O)[C@@H](NC(=O)c1cccc(-c2ccccc2)n1)[C@@H](C)O)B(O)O | < -6.7 |
| CC(C)[C@H](NC(=O)c1ccc2ccccc2n1)C(=O)N[C@@H](CC(=O)O)C(=O)COc1c(F)cccc1F | 24.8 |
| NC[C@@H]1O[C@H](c2ccccc2)Cc2c1ccc(O)c2O | -0.675 |
